This excerpt belongs to a sample that is enriched for hits.
DUX4 txn inh = DUX4-mediated transcription inhibition. 293T-iDUX4 ZSCAN4-Gaussia luciferase reporter, 24 h; stronger effect = lower value. 0.8% of 37,000 active. AID 1224904. activity change, negative = inhibition, % (concentration not given with the values);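 active = mean inhibition of at least 10% in the main channel, exceeding the control channel by a set limit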
A number is an active result; – = inactive; ! = not confirmed by another sample.

SMILES	DUX4 txn inh
CN(C)CC(=O)Nc1ccc2c(c1)[C@@H]1C[C@@H](CC(=O)NCc3ccc(-c4ccccc4)cc3)O[C@H](CO)[C@@H]1O2	–
COc1ccc(S(=O)(=O)N[C@@H]2CC[C@H](CCn3cc(-c4ccccc4F)nn3)O[C@H]2CO)cc1	–
COCC#Cc1ccc([C@@H]2[C@H]3CN(Cc4ccccc4F)CCCCN3[C@H]2CO)cc1	–
O=S(=O)(c1ccccc1F)N1C[C@@H]2N[C@H](C1)C2c1ccc(-c2cncnc2)cc1 (stereo partly drawn)	-14
COc1ccc2c3c(n(C)c2c1)[C@H](CO)NCC31CN(Cc2ccccc2Cl)C1	–
O=C(C[C@H]1CC[C@@H]2[C@H](COC[C@@H](O)CN2Cc2ccccc2F)O1)NC1CCC1	–
CN(C)c1ccc2c(c1)[C@@H]1C[C@@H](CC(=O)NCc3ccccc3F)O[C@H](CO)[C@@H]1O2	–
COCC(=O)Nc1ccc2c(c1)C(=O)N(C)C[C@H](OC)[C@@H](C)CN(Cc1cncnc1)[C@@H](C)CO2	–
COc1ccc(NC(=O)N2CC[C@@H]3[C@@H](CO)N(C)c4ccc(-c5cccc(C(=O)N(C)C)c5)cc4[C@@H]32)cc1	–
CCCN1C[C@@H](C)[C@@H](OC)CN(C)C(=O)c2ccc(NC(=O)CC(F)(F)F)cc2OC[C@@H]1C	–
C[C@H]1CC=CC[C@@H](c2ccccc2)NC(=O)[C@H](Cc2ccccc2)N(C)C(=O)c2ccccc2O1 (mixture of isomers)	–
O=C(c1cccnc1)N1CC2(C1)[C@@H](c1ccccc1)[C@@H](CO)N2Cc1ccncc1	–
N#Cc1ccc(-c2ccc(C3[C@@H]4CN(C(=O)Nc5ccc(C(F)(F)F)cc5)C[C@H]3N4)cc2)cc1 (stereo partly drawn)	-49!
CCCNC(=O)C[C@@H]1CC[C@@H]2[C@H](COC[C@@H](O)CN2C(=O)CC)O1	–
O=C(c1ccc(F)cc1)N1CC[C@@H]2[C@@H](CO)Nc3ccc(C#Cc4ccc(F)cc4)cc3[C@@H]21	-52
Cc1ccccc1-c1ccc(C2[C@H]3CNC[C@@H]2N3S(=O)(=O)c2cccc(F)c2)cc1 (stereo partly drawn)	–
O=C(C1CCCC1)N1CC2(C1)[C@H](c1ccccc1)[C@@H](CO)N2Cc1ccccc1F	-45
OC[C@H]1Nc2ccc(-c3cccc(F)c3)cc2[C@H]2[C@@H]1CCN2Cc1ccc(F)cc1	-32
C[C@@H]1CN([C@H](C)CO)C(=O)c2cc(Br)cnc2O[C@@H]1CN(C)C(=O)C1CCCCC1	–
O=C(CN1CCOCC1)N[C@@H]1CC[C@H](CCn2cc(C3CC3)nn2)O[C@@H]1CO	–
O=C(c1cccc(F)c1)N1CC2(C1)[C@H](c1ccccc1)[C@@H](CO)N2C(=O)C1CCCC1	–
COCC#Cc1ccc([C@@H]2[C@@H](CO)N3CCCCN(Cc4ccncc4)C[C@H]23)cc1	–
COc1ccccc1CN1[C@@H]2CNC[C@H]1C2c1ccc(-c2ccc(C#N)cc2)cc1 (stereo partly drawn)	–
C[C@@H]1CN([C@H](C)CO)C(=O)c2ccccc2-c2ccccc2CO[C@@H]1CN(C)Cc1ccc(Cl)c(Cl)c1	-52
COc1ccc(C#Cc2ccc([C@H]3[C@H]4CN(Cc5ccccc5F)CCCCN4[C@H]3CO)cc2)cc1	-21
SMILES	DUX4 txn inh
O=C(C[C@@H]1CC[C@H]2[C@@H](COC[C@@H](O)CN2C(=O)Nc2ccccc2)O1)NC1Cc2ccccc2C1	–
Cc1cccc(-c2ccc([C@H]3[C@@H](CO)N4CCCCN(Cc5ccncc5)C[C@@H]34)cc2)c1	–
O=C(N[C@H]1CC[C@@H](CCNS(=O)(=O)c2ccc(Cl)cc2)O[C@H]1CO)c1ccccn1	–
COc1cccc(S(=O)(=O)N2CCCCN3[C@@H](CO)[C@H](c4ccc(-c5cccnc5)cc4)[C@@H]3C2)c1	–
O=C(CN1CCOCC1)N1CC[C@@H]2[C@@H](CO)Nc3ccc(-c4ccccc4)cc3[C@@H]21	–
C[C@@H]1CN([C@H](C)CO)C(=O)c2cc(N(C)C)ccc2O[C@@H](C)CCCCO[C@@H]1CN(C)C(=O)Nc1ccc(C(F)(F)F)cc1	–
CCCC(=O)N1CC2(CCN(C)CC2)c2c(n(C)c3cc(OC)ccc23)[C@@H]1CO	–
OC[C@@H]1[C@H](c2ccc(C#CC3(O)CCCC3)cc2)[C@H]2CN(Cc3ccncc3)CCCCN12	–
CN1CCCCN2[C@H](C1)[C@@H](c1ccc(C#CC3(O)CCCC3)cc1)[C@@H]2CO	–
O=C(c1ccc(F)cc1)N1CC[C@H]2[C@H](CO)Nc3ccc(C#Cc4ccccc4F)cc3[C@H]21	–
C[C@H](CO)N1C[C@H](C)[C@@H](CN(C)S(=O)(=O)c2ccc(F)cc2)OCc2ccccc2-c2ccccc2C1=O	–
Cc1ccccc1-c1ccc([C@H]2[C@H]3CN(C(=O)Nc4cccc(F)c4)CCCCN3[C@H]2CO)cc1	–
O=S(=O)(c1ccccc1F)N1C[C@@H]2N[C@H](C1)C2c1ccc(-c2ccncc2)cc1 (stereo partly drawn)	–
O=C(C1CC1)N1CCCCN2[C@@H](CO)[C@H](c3ccc(-c4cccc(F)c4)cc3)[C@@H]2C1	–
CN1c2ccc(-c3cccc(F)c3)cc2[C@H]2[C@H](CCN2C(=O)C2CCC2)[C@H]1CO	–
C[C@@H]1CN([C@H](C)CO)C(=O)c2cc(NC(=O)NC3CCCCC3)ccc2O[C@@H]1CN(C)Cc1ccc(C(=O)Nc2ccccc2N)cc1	–
CCCNC(=O)N1[C@@H](CO)[C@H](c2ccccc2)C12CN(C(=O)c1cccnc1)C2	–
O=C(C[C@H]1C[C@H]2c3cc(NC(=O)Cc4ccncc4)ccc3O[C@H]2[C@H](CO)O1)NCc1cc(F)ccc1F	-36
C[C@H]1CN([C@@H](C)CO)C(=O)c2c(c3ccccc3n2C)-c2ccccc2CO[C@@H]1CN(C)S(C)(=O)=O	–
O=C(C1CCCC1)N1CC2(C1)[C@@H](c1ccccc1)[C@H](CO)N2Cc1ccccc1F	–
CCCNC(=O)C[C@@H]1CC[C@@H]2[C@@H](COc3ccc(NC(=O)c4ccc(Cl)cc4)cc3C(=O)N2C)O1	–
C[C@@H]1CCCCO[C@H](CN(C)S(C)(=O)=O)[C@H](C)CN([C@H](C)CO)C(=O)c2cc(N(C)C)ccc2O1	–
CCOC(=O)N(C)C[C@@H]1OCc2ccccc2-c2ccccc2C(=O)N([C@H](C)CO)C[C@H]1C	–
C[C@@H]1CCCCO[C@H](CN(C)C(=O)Cc2ccccc2)[C@@H](C)CN([C@@H](C)CO)C(=O)c2cc(NC(=O)CCCN(C)C)ccc2O1	–
CO[C@H]1CN(C)C(=O)c2ccc(NS(=O)(=O)c3ccc(C)cc3)cc2OC[C@H](C)N(C)C[C@@H]1C	–
SMILES	DUX4 txn inh
N#Cc1cccc(-c2ccc3c(c2)[C@H]2[C@H](CCN2C(=O)c2ccncc2)[C@@H](CO)N3)c1	–
Cc1ccc(S(=O)(=O)N[C@H]2C=C[C@@H](CC(=O)NCc3ccc(Cl)c(Cl)c3)O[C@@H]2CO)cc1	–
CN1[C@@H]2Cn3c(ccc(-c4ccncc4)c3=O)[C@H]1[C@@H](C(=O)NC1CCCCC1)[C@@H]2CO	–
CNC(=O)C[C@@H]1CC[C@@H]2[C@H](COc3ccc(NC(=O)Nc4ccccc4F)cc3C(=O)N2C)O1	–
COc1cccc(CN2[C@@H](CO)[C@@H](c3ccccc3)C23CN(C(=O)C2CC2)C3)c1	–
N#Cc1cccc(-c2ccc3c(c2)[C@H]2[C@H](CCN2Cc2ccncc2)[C@@H](CO)N3)c1	-47

From PubChem BioAssay
